This is a sample that favours compounds with a hit; in the whole collection about 11% have one here.
NPR1 antag: blocks ANP-stimulated signaling of human Npr1 receptor; Potency, µM (series often up to 46.3 µM), for inactives: at the highest dose activity change, negative = inhibition, hits mostly inhibitors; HEK293 hNpr1 GloSensor cGMP, ANP-stimulated luminescence; P16066; hit rate 1.6% among 76,000; calls by dose curve; further: nearly all actives have a fitted effect of over 60% in size
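HEK293 cells stably expressing human Npr1 and cGMP GloSensor pGS-40F, loaded 2 h with 2% GloSensor reagent, given compound 30 min at room temperature. Luminescence read before and 20 min after 0.1 nM hNppA.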
HEK cytotox: HEK 293 cell cytotoxicity. HEK 293 viability, ATP luminescence (CellTiter-Glo), 48-72 h. Potency, µM (doses to about 115 µM), for the others: at the highest dose activity change, negative = cytotoxicity, usual class: inhibitors. hit rate 6.6% among 94,000. AID 1345083; further: nearly all actives have a fitted effect of over 60% in size
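Viability of HEK 293 cells, plated at 250 cells/well, was judged by cellular ATP after compound treatment for 48 or 72 hr. Luminescence was imaged 10 min after CellTiter-Glo addition at room temperature.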
FLuc inh: inhibitors of firefly (Photinus pyralis) luciferase. P08659. purified P. pyralis luciferase, luminescence, biochemical. Potency, µM (series often up to 115 µM), hits mostly inhibitors. hit rate 2.5% among 76,000. AID 1347043; further: nearly all actives have a fitted effect of over 65% in size
Target sequence (P08659 whole entry, looked up): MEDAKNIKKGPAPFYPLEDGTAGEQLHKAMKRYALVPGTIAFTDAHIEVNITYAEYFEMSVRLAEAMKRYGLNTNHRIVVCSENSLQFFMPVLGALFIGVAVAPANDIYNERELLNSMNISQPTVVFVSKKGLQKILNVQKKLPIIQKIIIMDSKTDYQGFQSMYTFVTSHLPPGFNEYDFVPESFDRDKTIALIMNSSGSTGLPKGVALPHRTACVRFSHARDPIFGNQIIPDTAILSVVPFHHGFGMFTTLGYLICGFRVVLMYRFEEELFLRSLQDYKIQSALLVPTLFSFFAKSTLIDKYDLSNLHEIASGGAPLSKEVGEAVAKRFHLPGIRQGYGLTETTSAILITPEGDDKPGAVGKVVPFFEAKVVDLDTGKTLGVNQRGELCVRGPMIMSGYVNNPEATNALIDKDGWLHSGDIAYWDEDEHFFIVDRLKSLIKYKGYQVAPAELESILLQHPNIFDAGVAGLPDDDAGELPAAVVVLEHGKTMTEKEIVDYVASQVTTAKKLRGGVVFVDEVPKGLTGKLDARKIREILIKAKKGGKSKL
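Luminescence read by CCD imaging after purified firefly luciferase (10nM final) was added to substrate buffer holding 10uM D-luciferin and 10uM ATP, pH 7.5, pre-dosed with compound.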
NIH3T3 tox: cytotoxic compounds in NIH 3T3 cells. hit rate 4.3% among 94,000. NIH 3T3 viability, CellTiter-Glo ATP luminescence, 48-72 h. Potency, µM (top dose mostly 96.7 µM), without a hit: top-dose activity change, negative = cytotoxicity, usual class: inhibitors; further: nearly all actives have a fitted effect of over 55% in size
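Cells were seeded at 400 per well, treated with pin-transferred compound, and kept 48 or 72 hr at 37 °C before CellTiter-Glo addition and luminescence imaging of cellular ATP.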
The depositor's hits bear a star; i = inactive; ? = inconclusive; . = no result shown; [ ] = dose if it differs, or a comment. Unless noted, the call rests on the fitted dose curve; in most records, active means well fitted curve in the direction sought with a large enough effect; inconclusive means small, poorly fitted or top-dose-only effect, or another doubt; inactive means no such curve, though single readings can be large; an effect the other way counts as inactive or inconclusive. On the % scale 0 is the no-effect control and ±100 the full control effect; potency means the concentration at half of the fitted maximal effect.

SMILES	NPR1 antag	HEK cytotox	FLuc inh	NIH3T3 tox
O=C(O)Cn1ccc2cc(OCC3CCN(C(=O)C4CCCC4)CC3)cnc21	0%[70.6 µM]	3%[172 µM]	i	100µM*
O=[S+]1([O-])CCN(Cc2ccc(-c3cnc4c(OCc5ccccc5)nccn34)cc2)CC1	11µM*	35µM*	?	22µM*
O=C(NCCc1ccccc1)c1cnc2n[nH]c(-c3ccccc3)c2n1	-17%[70.6 µM]	-26%[172 µM]	i	?
COc1cccc(Nc2cnc3ccc(-c4cccc(CO)c4)nn23)c1	-17%[70.6 µM]	?	i	?
CN1CC(C(=O)NCc2cccc(F)c2)NC1=O (stereo not drawn)	.	-28%[172 µM]	.	-22%[138 µM]
COc1ccccc1-c1cccc(CN)c1	.	100µM*	.	126µM*
COc1ccccc1-c1ccc(CN2CCCCC2C(=O)NC(C)C)cc1 (stereo not drawn)	.	79µM*	.	?
CCN1c2cc(C(=O)Nc3ccc(Br)c(C)c3)ccc2C(=O)N2CCCC21 (stereo not drawn)	0%	?	i	-20%
O=C(NCCN[S+](=O)([O-])c1cccc(C(F)(F)F)c1)c1cccc(-c2ccsc2)c1	.	?	.	40µM*
Cc1cccc(-c2ccc(CN)cc2)c1	.	63µM*	.	32µM*
CN1CCN(C(=O)C2CCCN(c3ccnc4ccnn34)C2)CC1 (stereo not drawn)	.	-5%	.	-24%
CNC(=O)c1cc(C2CC2)nc2onc(C3CCN(C(=O)c4ccccn4)C3)c12 (stereo not drawn)	.	-14%	.	-23%
c1ccc(CN2CCC[C@H]2c2nc(-c3ccc(OC4CCCCC4)nc3)no2)nc1	?	63µM*	?	45µM*
Cc1cccc(CN2CCNc3cc(-c4ccnc(C)c4)ncc3C2)c1	-17%[70.6 µM]	40µM*	?	?
Fc1ccccc1-c1noc(-c2nc(Cc3ccccc3)no2)n1	4%	0%	20µM*	0%
COc1cccc(-c2nnnn2[C@H]2CO[C@H]3[C@@H]2OC[C@@H]3NC(=O)c2ccc(N(C)C)cc2)c1	16µM*	?	?	?
CC(C)CCN1CCC(O)(c2csc(CN3CCc4ccccc4C3)n2)CC1	5%[70.6 µM]	79µM*	i	100µM*
O=C(NCc1ccc(C(F)(F)F)cc1)C1CCN(C(=O)c2ccc(-c3cccs3)cc2)CC1	.	32µM*	.	7.1µM*
COc1cccc(-c2cc3c(=O)n(CCNC(=O)Cc4ccc(F)cc4)ccn3n2)c1	?	-10%	7.9µM*	-10%
Cn1ncc(N2CCC(NC(=O)c3ccc4c(c3)OCO4)CC2)cc1=O	-4%	-11%	i	-1%
c1nc(-c2cc(NC3CCNCC3)nc3[nH]ccc23)c2sccc2n1	-13%	?	i	?
O=C(Nc1cnc(-c2ccc(Cl)cc2)nc1)c1ccccc1Cl	?	?	0.63µM*	2%
CC(C)c1noc(-c2ccn3c(CNC(=O)c4ccc(N(C)C)cc4)nnc3c2)n1	0%	1%	i	-12%
O=C(NCC(F)F)C1CCN(Cc2ccccc2-c2cccnc2)CC1	.	2%	.	-11%
COc1cccc(-c2cccc(C(=O)N3CCCC3C(=O)N3CCN(C)CC3)c2)c1 (stereo not drawn)	.	-20%	.	-17%
SMILES	NPR1 antag	HEK cytotox	FLuc inh	NIH3T3 tox
CC(C)CC(=O)N1[C@@H](c2ccco2)[C@@H](C(=O)O)C[C@]12CCCCNC2=O	.	-6%	.	?
CCOC(=O)C1CCCN(C(=O)C2CCc3nnc(C4CCN(C(C)=O)CC4)n32)C1 (stereo not drawn)	.	-5%[172 µM]	.	-11%[138 µM]
CC1=C[C@@H](CNS(C)(=O)=O)[C@H](C(C)C)C[C@H]1Cc1nc2ccc(F)cc2[nH]1	?	89µM*	i	?
O=C(c1ccccc1)N1CCC2(CC1)Cc1ccccc1NC2=O	0%[70.6 µM]	?	i	?
O=C(c1nc(-c2ccc(Cl)cc2)c2ccccn12)N1CCCC1	0%[70.6 µM]	?	45µM*	?
CC(=O)N(C1CCOCC1)C1CCN(S(=O)(=O)c2ccc(Cl)c(C)c2)CC1	.	1%	.	-7%
CCN1CCN(C(=O)c2cc(-c3ccc(F)cc3)nc3c2cnn3C)CC1	.	-3%[172 µM]	.	?
CN1CCN(c2ccc3ncc(Nc4ccc(Cl)c(C(F)(F)F)c4)n3n2)CC1	?	79µM*	i	?
O=C(CC(c1ccc(Cl)cc1)c1c[nH]c2ccc([N+](=O)[O-])cc12)N1CCOCC1 (stereo not drawn)	?	40µM*	i	?
CCC1Oc2ccc(NC(=O)c3ccccc3)cc2CN(Cc2ccc(OC)cc2)C1=O (stereo not drawn)	-16%	?	i	?
Cc1nn(-c2ccccc2)c2c1C(C1CC1)N(C1CCN(Cc3cccc(C(F)(F)F)c3)CC1)C2=O (stereo not drawn)	.	-2%	.	1%
CN(C(=O)Cc1cccc(Cl)c1)C1CCCc2ccccc21 (stereo not drawn)	6%[70.6 µM]	100µM*	i	?
CN(C)[S+](=O)([O-])c1ccc2c(c1)OCCN(Cc1cccc(Cl)c1)C2	-23%[70.6 µM]	79µM*	i	?
CC1=C[C@@H](CN2CCC(C(N)=O)CC2)[C@H](C(C)C)C[C@H]1Cc1nnc(C(C)(C)C)o1	-4%[70.6 µM]	?	i	?
COc1ccc(-c2ccnc3nc(-c4ccccc4OC)nn23)cc1OC	0%	?	i	?
CN1CCc2c([nH]c3ccccc23)C12CCN(C(=O)c1ccnn1C)CC2	0%	2%	i	-13%
Cn1cccc1C(=O)N1CC(Oc2ccc(-c3nc(-c4ccccc4)no3)cc2)C1	-15%	?	?	-27%
Cc1cc(C)cc(NC(=O)c2cc3n(n2)CC(c2ccc4c(c2)OCO4)OC3)c1 (stereo not drawn)	-19%	89µM*	i	?
CCCNC(=O)[C@@H]1Cc2cn(Cc3ccccn3)c3cccc(c23)[C@H](CC(C)C)N1	-26%[70.6 µM]	?	i	?
COC(=O)c1ccc2nc(C[C@@H]3C[C@@H](C(C)C)[C@H](CNC(=O)N4CCOCC4)C=C3C)[nH]c2c1	-6%	?	i	?
COc1ccc(-c2nc(-c3c(C)noc3C)cc3cc(CN(C)C)oc23)cn1	-1%[70.6 µM]	?	i	50µM*
CC(=O)N1CCN(C(=O)C2CCc3nnc(CN[S+](=O)([O-])c4ccccc4Cl)n32)CC1 (stereo not drawn)	.	-3%	.	-10%
O=[S+]([O-])(c1cccc(C(F)(F)F)c1)N1CCCN(c2ccnc3ccnn23)CC1	.	45µM*	.	?

High-throughput results: PubChem, National Center for Advancing Translational Sciences (NCATS)
